Values joined by “and” are separate entries in the source; they are usually repeats but may differ in a detail not shown here. Equal entries are not always repeated. In all, about 260,000 compounds went through this assay and about 2,200 (0.85%) were called active.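 How the source made its calls: active means compounds whose cAMP rise, as percent of the full-agonist control response, exceeds 60; inactive means the rest.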 The sample as a whole holds a higher share of actives than the screen did. Where a structure was tested more than once in an assay, its records may differ in their call.

The test deals with Prostaglandin E2 receptor EP2 subtype (Homo sapiens) (UniProt P43116). The test can be described thus: modulation of human EP2 prostaglandin signaling – cell-based, HTRF cAMP, PGE2 stimulation, primary screen (AID 940).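 Further: rat C6 glioma line stably carrying human EP2 under a CMV promoter; the protocol text gives 20 µM as final concentration; 100% = response of wells given 1 µM PGE2.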 Particulars: EP2-expressing cells, cAMP HTRF FRET, PGE2 co-stimulation; at 25 µM; stronger effect = higher value. Background: TR-FRET usually uses a lanthanide donor and a delayed reading to cut background.
Prostaglandin E2 receptor EP2 subtype (Homo sapiens), sequence (P43116 whole entry, looked up): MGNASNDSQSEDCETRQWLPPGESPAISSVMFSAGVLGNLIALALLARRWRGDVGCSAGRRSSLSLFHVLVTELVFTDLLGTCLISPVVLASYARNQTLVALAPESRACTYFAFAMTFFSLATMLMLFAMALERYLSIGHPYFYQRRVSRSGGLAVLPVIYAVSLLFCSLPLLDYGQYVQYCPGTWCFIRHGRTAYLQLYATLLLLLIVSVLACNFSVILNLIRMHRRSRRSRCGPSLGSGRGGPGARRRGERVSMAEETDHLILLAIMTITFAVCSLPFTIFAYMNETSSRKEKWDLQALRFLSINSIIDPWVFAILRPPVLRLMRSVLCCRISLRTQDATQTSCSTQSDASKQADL
On to `C[N+]1(C)CCOC(O)(c2ccc(-c3ccc(C4(O)C[N+](C)(C)CCO4)cc3)cc2)C1` (stereo not given), for which the induction is 27.6% (inactive) and 76.2% (active).

For the molecule `N#CC1=C(N)Oc2c(c(=O)oc3ccccc23)C1c1cc2c(cc1Cl)OCO2` (stereo not given), the induction is 0.48% (inactive).

In the case of `COc1ccccc1/C=C/CN1C2CCC1CC(O)(c1ccccc1F)C2` (stereo not given), the induction was -60.2% (inactive).

As to `O=C(CN1C2CCC1CC(O)(c1ccco1)C2)NCc1ccccc1` (stereo not given), the induction was -18.4% (inactive).

For `O=C(CN1C2CCC1CC(O)(c1ccccn1)C2)N1c2ccccc2Sc2ccccc21` (stereo not given), the induction is 8.29% (inactive).

Regarding `CC(c1ccccc1)(c1ccccc1)c1ccncc1`, the induction was 61.2% (active).

Take `C=CCc1cc(CN2C3CCC2CC(O)(c2nccn2C)C3)cc(OCC)c1O` (stereo not given): the induction was -31.8% (inactive).

With `OC12CCCCC1CN(Cc1ccnc3ccccc13)CC2` (stereo not given), the induction was -29.6% (inactive).

Turning to `Cc1cccc2cc(CN(Cc3ccco3)C3(c4nnnn4C4CCCC4)CCCCC3)c(=O)[nH]c12`, the induction is 24.8% (inactive).

As to `O=C1CCCN1C(=O)c1cc(Cl)cc(Cl)c1`, the induction is -0.43% (inactive).
